Results as given in PubChem BioAssay (EPA / NIEHS).
Records with an inconclusive call do not appear. Active and inactive are the calls of the source. The calls were made as follows, unless noted: active = hit-call score of the fitted dose curve at least 0.9, where 1 is the maximum; inactive = score below 0.9.

What was measured:
[1] = target: Paired box protein Pax-6 (Homo sapiens) (UniProt P26367); assay: ATG_Pax6_CIS: Attagene CIS-FACTORIAL HepG2 Assay for human Paired Box 6 (PAX6) (AID 2282956); conditions: HepG2 CIS-FACTORIAL PAX6 reporter transcription, RNA readout; actives raise or lower the signal
Chain of Paired box protein Pax-6 (Homo sapiens) (P26367 whole entry, looked up): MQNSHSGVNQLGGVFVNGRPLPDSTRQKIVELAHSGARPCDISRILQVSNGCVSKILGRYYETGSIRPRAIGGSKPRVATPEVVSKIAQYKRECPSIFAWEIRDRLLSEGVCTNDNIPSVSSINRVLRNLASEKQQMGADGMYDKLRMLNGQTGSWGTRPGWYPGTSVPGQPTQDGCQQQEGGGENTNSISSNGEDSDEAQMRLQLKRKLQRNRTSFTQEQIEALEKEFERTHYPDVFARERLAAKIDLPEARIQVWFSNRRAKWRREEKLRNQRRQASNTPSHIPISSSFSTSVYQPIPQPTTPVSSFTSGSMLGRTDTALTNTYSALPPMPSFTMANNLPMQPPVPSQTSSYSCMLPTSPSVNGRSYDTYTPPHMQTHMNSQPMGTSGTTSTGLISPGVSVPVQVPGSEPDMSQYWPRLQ
How it was run: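 Readout: reporter transcript fluorescence after RT-PCR and capillary electrophoresis. Cells: HepG2, transiently transfected with cis-regulated MRTUs. Exposure 24 h. Gain or loss of signal fitted bidirectionally relative to DMSO.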

[2] = ATG_PXRE_CIS: Attagene CIS-FACTORIAL HepG2 Assay for human Pregnane X Receptor Element (PXRE) (AID 2282957); conditions: HepG2 Attagene CIS-FACTORIAL PXRE reporter, mRNA; actives raise or lower the signal
How it was run: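 Endogenous transcription factor activity in HepG2 was gauged through induction of reporter mRNA driven by a cis-regulating promoter element, sampled 24 h post-treatment. Activity was fitted in both directions against DMSO negative control.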

[3] = ATG_PPRE_CIS: Attagene CIS-FACTORIAL HepG2 Assay for human Peroxisome Proliferator-activated Response Element (PPRE) (AID 2282958); conditions: HepG2 PPRE cis-element reporter, Attagene transcription factor profiling; actives raise or lower the signal
How it was run: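 HepG2 cells transiently transfected with multiplexed cis-element reporter units measure endogenous transcription factor activity. After 24 h compound exposure, reporter mRNA is quantified by RT-PCR, 6-FAM labeling, HpaI digestion and capillary electrophoresis; bidirectional fits are made against DMSO baseline.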

[4] = ATG_RORE_CIS: Attagene CIS-FACTORIAL HepG2 Assay for human RAR-related Orphan Receptor Element (RORE) (AID 2282959); conditions: HepG2 Attagene cis-factorial RORE reporter, mRNA; actives raise or lower the signal
How it was run: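 HepG2 cells transiently transfected with multiple cis-element reporter transcription units, exposed to chemical for 24 h. Reporter mRNA quantified by RT-PCR, 6-FAM primer-extension labeling, HpaI digestion and capillary electrophoresis; bidirectional fit versus DMSO baseline.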

[5] = ATG_Sox_CIS: Attagene CIS-FACTORIAL HepG2 Assay for human SRY-box transcription factor (SOX) (AID 2282960); conditions: HepG2 Attagene cis-factorial SOX reporter, mRNA; actives raise or lower the signal
How it was run: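 HepG2 cells transiently transfected with cis-element-driven multiple reporter transcription units, dosed 24 h; reporter mRNA measured by RT-PCR, FAM labelling, HpaI digestion and capillary electrophoresis. Bidirectional fit versus DMSO baseline.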

[6] = target: Transcription factor Sp1 (Homo sapiens) (UniProt P08047); assay: ATG_Sp1_CIS: Attagene CIS-FACTORIAL HepG2 Assay for human Specificity Protein 1 (Sp1) (AID 2282961); conditions: HepG2 Sp1 cis-reporter transcription, actives raise or lower the signal
Chain of Transcription factor Sp1 (Homo sapiens) (P08047 whole entry, looked up): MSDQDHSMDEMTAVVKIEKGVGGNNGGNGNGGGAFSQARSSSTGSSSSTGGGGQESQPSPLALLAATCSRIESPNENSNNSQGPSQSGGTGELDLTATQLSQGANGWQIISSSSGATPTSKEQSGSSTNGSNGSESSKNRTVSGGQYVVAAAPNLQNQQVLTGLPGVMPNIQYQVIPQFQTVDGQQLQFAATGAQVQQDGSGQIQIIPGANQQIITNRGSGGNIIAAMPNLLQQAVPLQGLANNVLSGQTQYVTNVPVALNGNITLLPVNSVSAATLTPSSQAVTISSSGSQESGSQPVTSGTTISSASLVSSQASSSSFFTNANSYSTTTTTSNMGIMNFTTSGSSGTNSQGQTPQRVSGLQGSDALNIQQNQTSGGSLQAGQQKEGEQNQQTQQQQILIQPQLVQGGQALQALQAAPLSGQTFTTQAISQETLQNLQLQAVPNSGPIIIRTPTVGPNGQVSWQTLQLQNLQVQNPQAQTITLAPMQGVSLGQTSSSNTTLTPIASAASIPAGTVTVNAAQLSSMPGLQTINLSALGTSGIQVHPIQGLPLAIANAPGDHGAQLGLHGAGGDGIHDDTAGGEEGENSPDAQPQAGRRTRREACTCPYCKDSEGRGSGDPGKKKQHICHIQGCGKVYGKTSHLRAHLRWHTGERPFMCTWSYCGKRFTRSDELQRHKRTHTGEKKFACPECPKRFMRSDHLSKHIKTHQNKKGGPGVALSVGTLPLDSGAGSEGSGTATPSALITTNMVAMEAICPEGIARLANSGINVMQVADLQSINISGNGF
How it was run: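 HepG2 cells transiently transfected with multiple reporter transcription units driven by cis-regulatory elements; Sp1-responsive reporter mRNA measured 24 h after dosing by RT-PCR and capillary electrophoresis fluorescence, fitted bidirectionally against DMSO baseline.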

[7] = ATG_SREBP_CIS: Attagene CIS-FACTORIAL HepG2 Assay for human Sterol Regulatory Element Binding (SREBP) (AID 2282962); conditions: HepG2 Attagene cis-factorial SREBP reporter, mRNA; actives raise or lower the signal
How it was run: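 Readout: fluorescent reporter-transcript peaks resolved by capillary electrophoresis after RT-PCR. Cells were human HepG2 carrying transfected cis-promoter reporter constructs, dosed for 24 h. Gain or loss of signal was fitted against DMSO controls.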

[8] = target: Signal transducer and activator of transcription 3 (Homo sapiens) (UniProt P40763); assay: ATG_STAT3_CIS: Attagene CIS-FACTORIAL HepG2 Assay for human Signal Transducer and Activator of Transcription 3 (STAT3) (AID 2282963); conditions: HepG2, Attagene cis-factorial STAT3 reporter transcription; actives raise or lower the signal
Chain of Signal transducer and activator of transcription 3 (Homo sapiens) (P40763 whole entry, looked up): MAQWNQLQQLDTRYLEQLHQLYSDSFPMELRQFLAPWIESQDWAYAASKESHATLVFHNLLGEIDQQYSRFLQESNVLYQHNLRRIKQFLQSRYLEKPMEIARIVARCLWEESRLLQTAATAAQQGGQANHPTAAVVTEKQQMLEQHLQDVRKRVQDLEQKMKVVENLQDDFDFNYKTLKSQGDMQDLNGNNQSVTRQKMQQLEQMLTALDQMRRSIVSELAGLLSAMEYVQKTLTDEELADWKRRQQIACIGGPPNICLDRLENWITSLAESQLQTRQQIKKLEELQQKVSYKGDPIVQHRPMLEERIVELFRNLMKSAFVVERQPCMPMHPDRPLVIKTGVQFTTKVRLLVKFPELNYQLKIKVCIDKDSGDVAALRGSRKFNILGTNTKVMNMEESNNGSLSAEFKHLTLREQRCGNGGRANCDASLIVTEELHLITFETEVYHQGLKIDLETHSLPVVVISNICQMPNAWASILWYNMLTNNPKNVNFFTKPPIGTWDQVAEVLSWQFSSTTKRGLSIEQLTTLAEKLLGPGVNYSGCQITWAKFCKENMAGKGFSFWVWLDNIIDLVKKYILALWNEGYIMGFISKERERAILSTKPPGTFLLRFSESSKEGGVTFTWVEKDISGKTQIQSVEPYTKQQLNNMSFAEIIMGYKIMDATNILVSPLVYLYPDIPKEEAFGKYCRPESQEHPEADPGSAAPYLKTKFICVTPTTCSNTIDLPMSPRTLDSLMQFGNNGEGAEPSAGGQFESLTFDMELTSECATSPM
How it was run: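 HepG2, MRTU-transfected, 24 h dosing. RNA → RT → PCR → FAM label → HpaI → CE. Bidirectional fit vs DMSO.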

[9] = ATG_TA_CIS: Attagene CIS-FACTORIAL HepG2 Assay for human TA Basal Promoter (AID 2282964); conditions: HepG2 Attagene CIS-factorial TA basal promoter reporter; actives raise or lower the signal
How it was run: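 Multiplexed mRNA reporter assay, HepG2, 24 h. Reporter cDNA amplified, 6-FAM primer-extended, HpaI-cut, CE-sized; DMSO = negative control and baseline.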

[10] = ATG_TCF_b_cat_CIS: Attagene CIS-FACTORIAL HepG2 Assay for human T-Cell-Factor with beta-catenin (TCF/b-cat) (AID 2282965); conditions: HepG2 TCF/beta-catenin cis-reporter transcription, actives raise or lower the signal
How it was run: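 In this cis-format system, transfected HepG2 cells report endogenous transcription factor activity. Readout after 24 h exposure is reporter transcript abundance from RT-PCR and capillary electrophoresis, analysed for gain or loss of signal versus DMSO.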

[11] = ATG_TAL_CIS: Attagene CIS-FACTORIAL HepG2 Assay for human TAL Basal Promoter (AID 2282966); conditions: HepG2 Attagene cis-factorial TAL promoter reporter; actives raise or lower the signal;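 also: background control endpoint measuring basal TAL promoter reporter mRNA not a specific factor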
How it was run: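 Endogenous transcription-factor activity is sensed in HepG2 cells through transfected cis-promoter reporter constructs. After 24 h dosing, reporter transcripts are quantified by RT-PCR and capillary electrophoresis. Gain or loss of signal is fitted relative to DMSO.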

[12] = ATG_TGFb_CIS: Attagene CIS-FACTORIAL HepG2 Assay for human Transforming Growth Factor (TGF) (AID 2282967); conditions: HepG2 Attagene CIS TGFb reporter, mRNA transcription; actives raise or lower the signal
How it was run: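 Transcript-level reporter readout: HepG2 transfectants, 24 h exposure, RNA to cDNA, reporter-specific PCR, fluorescent primer extension, capillary sizing against ROX standards. Gain- or loss-of-signal relative to DMSO.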

[13] = ATG_VDRE_CIS: Attagene CIS-FACTORIAL HepG2 Assay for human Vitamin D Receptor Element (VDRE) (AID 2282968); conditions: HepG2 VDRE cis-reporter transcription, actives raise or lower the signal
How it was run: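 Steps: transfect HepG2 with multiple reporter transcription units; dose chemicals 24 h; isolate RNA; RT-PCR; label with 6-FAM primer extension; HpaI digest; capillary electrophoresis. Curves fitted both directions against DMSO.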

[14] = target: Nuclear receptor subfamily 1 group I member 3 (Homo sapiens) (UniProt Q14994); assay: ATG_CAR_TRANS: Attagene TRANS-FACTORIAL HepG2 Assay for human Constitutive Androstane Receptor (CAR) (AID 2282969; active = hit-call score of the fitted dose curve at least 0.9, where 1 is the maximum;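 also: activators raise reporter mRNA above DMSO so AC50 marks induction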); conditions: HepG2 Attagene TRANS-FACTORIAL CAR reporter
Chain of Nuclear receptor subfamily 1 group I member 3 (Homo sapiens) (Q14994 whole entry, looked up, the tested form may be a part): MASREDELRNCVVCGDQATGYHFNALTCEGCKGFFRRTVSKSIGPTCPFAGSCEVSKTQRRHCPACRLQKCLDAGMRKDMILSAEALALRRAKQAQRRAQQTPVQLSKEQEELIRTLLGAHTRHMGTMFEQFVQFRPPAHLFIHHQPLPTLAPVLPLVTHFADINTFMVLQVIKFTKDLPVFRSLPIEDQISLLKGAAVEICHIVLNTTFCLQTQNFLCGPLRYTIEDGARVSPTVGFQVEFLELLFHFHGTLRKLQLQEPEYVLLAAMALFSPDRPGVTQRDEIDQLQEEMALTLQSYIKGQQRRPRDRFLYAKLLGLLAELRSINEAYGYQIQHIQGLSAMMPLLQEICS
How it was run: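 Steps: transient transfection of HepG2 with multiple GAL4-UAS reporter units; 24 h compound incubation; RNA isolation, RT-PCR, 6-FAM primer extension, HpaI digest; capillary electrophoresis. Gain-of-signal relative to DMSO negative control.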

[15] = target: Estrogen receptor (Homo sapiens) (UniProt P03372); assay: ATG_ERa_TRANS: Attagene TRANS-FACTORIAL HepG2 Assay for human Estrogen Receptor alpha (ERa) (AID 2282970; active = hit-call score of the fitted dose curve at least 0.9, where 1 is the maximum); conditions: HepG2 Attagene TRANS ERa GAL4 reporter, mRNA
Chain of Estrogen receptor (Homo sapiens) (P03372 whole entry, looked up, the tested form may be a part): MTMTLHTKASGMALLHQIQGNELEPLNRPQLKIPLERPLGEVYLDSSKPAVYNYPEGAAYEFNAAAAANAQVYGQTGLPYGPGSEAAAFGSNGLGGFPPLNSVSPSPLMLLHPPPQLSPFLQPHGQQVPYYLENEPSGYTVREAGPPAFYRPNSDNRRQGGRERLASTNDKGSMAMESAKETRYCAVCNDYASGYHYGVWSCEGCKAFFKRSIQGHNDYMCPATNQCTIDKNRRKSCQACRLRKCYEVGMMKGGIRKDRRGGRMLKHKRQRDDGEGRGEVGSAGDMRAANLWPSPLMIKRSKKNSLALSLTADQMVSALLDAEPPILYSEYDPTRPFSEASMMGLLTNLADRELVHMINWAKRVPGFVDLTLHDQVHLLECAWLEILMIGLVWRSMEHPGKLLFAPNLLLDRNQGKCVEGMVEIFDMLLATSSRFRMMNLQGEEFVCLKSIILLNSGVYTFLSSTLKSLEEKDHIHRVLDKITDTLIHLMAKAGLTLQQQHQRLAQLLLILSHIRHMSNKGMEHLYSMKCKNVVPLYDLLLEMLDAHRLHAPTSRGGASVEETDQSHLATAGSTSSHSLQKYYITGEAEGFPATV
How it was run: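 Transfected HepG2 cells carrying GAL4-UAS-driven reporter units were dosed for 24 hours. Total RNA was reverse-transcribed, reporter sequences PCR-amplified, FAM-labelled, HpaI-digested and resolved by capillary electrophoresis. Increases over DMSO control defined activity.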

[16] = target: X-box-binding protein 1 (Homo sapiens) (UniProt P17861); assay: ATG_Xbp1_CIS: Attagene CIS-FACTORIAL HepG2 Assay for human X-box Binding Protein 1 (XBP1) (AID 2282972); conditions: HepG2 XBP1 cis-element reporter, Attagene multiplex; actives raise or lower the signal
Chain of X-box-binding protein 1 (Homo sapiens) (P17861 whole entry, looked up, the tested form may be a part): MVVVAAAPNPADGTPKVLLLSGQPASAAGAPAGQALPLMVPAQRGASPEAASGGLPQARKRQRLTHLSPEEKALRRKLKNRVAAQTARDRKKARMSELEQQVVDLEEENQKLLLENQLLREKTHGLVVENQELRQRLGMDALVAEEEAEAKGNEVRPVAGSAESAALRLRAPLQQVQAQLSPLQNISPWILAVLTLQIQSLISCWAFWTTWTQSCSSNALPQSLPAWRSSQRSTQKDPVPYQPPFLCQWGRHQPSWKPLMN
How it was run: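 Read-out: fluorescent reporter mRNA fragments resolved by capillary electrophoresis after RT-PCR. Human HepG2 liver cells carried transfected cis-promoter reporter units and were exposed to chemicals for 24 hours. Gain or loss of signal fitted relative to DMSO baseline.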

[17] = ATG_M_19_TRANS: Attagene TRANS-FACTORIAL HepG2 Assay for M19 Transcription Factor (Internal Marker) (AID 2282974; active = hit-call score of the fitted dose curve at least 0.9, where 1 is the maximum); conditions: HepG2 Attagene TRANS-FACTORIAL M19 internal marker reporter
How it was run: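 HepG2 cells transiently transfected with multiple GAL4-UAS reporter transcription units were exposed to chemicals for 24 h. Reporter mRNA was read by RT-PCR, 6-FAM primer extension, HpaI digestion and capillary electrophoresis; gain of signal fitted relative to DMSO.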

[18] = ATG_GAL4_TRANS: Attagene TRANS-FACTORIAL HepG2 Assay for GAL4 (Internal Marker) (AID 2282976; active = hit-call score of the fitted dose curve at least 0.9, where 1 is the maximum); conditions: HepG2 Attagene TRANS GAL4 internal marker reporter
How it was run: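 Fluorescence from capillary electrophoresis of labelled RT-PCR products quantifies reporter mRNA induction after 24 h dosing of HepG2 cells carrying transfected GAL4-UAS reporter transcription units. Vehicle DMSO serves as baseline.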

[19] = target: Steroid hormone receptor ERR1 (Homo sapiens) (UniProt P11474); assay: ATG_ERRa_TRANS: Attagene TRANS-FACTORIAL HepG2 Assay for human Estrogen-Related Receptor alpha (ERRa) (AID 2282971; active = hit-call score of the fitted dose curve at least 0.9, where 1 is the maximum); conditions: HepG2 Attagene TRANS reporter, ERRa transactivation
Chain of Steroid hormone receptor ERR1 (Homo sapiens) (P11474 whole entry, looked up, the tested form may be a part): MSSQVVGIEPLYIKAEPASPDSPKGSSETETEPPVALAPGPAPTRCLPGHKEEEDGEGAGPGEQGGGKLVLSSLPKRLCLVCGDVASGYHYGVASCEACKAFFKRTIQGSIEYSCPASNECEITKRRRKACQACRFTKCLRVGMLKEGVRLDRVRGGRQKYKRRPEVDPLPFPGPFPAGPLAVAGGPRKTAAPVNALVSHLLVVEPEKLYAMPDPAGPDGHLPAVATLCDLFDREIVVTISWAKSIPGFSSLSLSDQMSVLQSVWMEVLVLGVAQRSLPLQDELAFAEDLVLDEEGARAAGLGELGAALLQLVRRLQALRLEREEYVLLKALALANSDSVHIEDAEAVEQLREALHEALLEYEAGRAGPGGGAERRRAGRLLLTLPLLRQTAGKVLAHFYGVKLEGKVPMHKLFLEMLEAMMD
How it was run: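 HepG2 cells were transiently transfected with multiple GAL4-UAS reporter units, then dosed with compound for 24 h. Total RNA was reverse-transcribed, reporter cDNA PCR-amplified and fluorescently labelled, and fragments resolved by capillary electrophoresis; induction was compared with DMSO.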

[20] = target: Estrogen-related receptor gamma (Homo sapiens) (UniProt P62508); assay: ATG_ERRg_TRANS: Attagene TRANS-FACTORIAL HepG2 Assay for human Estrogen-Related Receptor gamma (ERRg) (AID 2282977; active = hit-call score of the fitted dose curve at least 0.9, where 1 is the maximum;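 also: hits increase reporter signal over DMSO so potencies reflect activators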); conditions: HepG2 Attagene TRANS reporter, ERRg transactivation
Chain of Estrogen-related receptor gamma (Homo sapiens) (P62508 whole entry, looked up, the tested form may be a part): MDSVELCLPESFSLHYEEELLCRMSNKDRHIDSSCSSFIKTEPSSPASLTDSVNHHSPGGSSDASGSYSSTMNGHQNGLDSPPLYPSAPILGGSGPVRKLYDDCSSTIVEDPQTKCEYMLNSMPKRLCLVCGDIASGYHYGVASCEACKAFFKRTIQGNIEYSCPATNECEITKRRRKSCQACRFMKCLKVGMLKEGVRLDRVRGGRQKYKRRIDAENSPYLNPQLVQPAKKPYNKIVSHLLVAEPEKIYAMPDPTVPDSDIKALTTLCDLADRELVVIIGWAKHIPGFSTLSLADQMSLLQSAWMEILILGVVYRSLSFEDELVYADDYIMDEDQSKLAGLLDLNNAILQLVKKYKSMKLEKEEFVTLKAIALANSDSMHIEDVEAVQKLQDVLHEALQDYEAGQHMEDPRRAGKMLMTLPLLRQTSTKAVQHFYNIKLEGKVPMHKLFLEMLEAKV
How it was run: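 Induction of reporter transcripts through a chimeric NR-Gal4 protein is quantified in transfected human HepG2 liver cells after 24 h chemical exposure, using RT-PCR with capillary electrophoresis detection and DMSO as baseline.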

Measured: AC50

CC(=O)Oc1ccc(C(C)=O)cc1
not listed: [18] | [19] | [20]
inactive: all other assays above

CCCCCCCCCCCCCCCC[n+]1ccccc1
active: [3] 8.82 µM | [12] 45.8 µM | [13] 3.87 µM
not listed: [14] | [15] | [16] | [17] | [18] | [19] | [20]
inactive: all other assays above

Cc1ccc(C(C)c2ccc(C)c(C)c2)cc1C
active: [2] 3.88 µM | [6] 100 µM | [7] 147 µM | [11] 123 µM
not listed: [16] | [18] | [19] | [20]
inactive: all other assays above

CC(C)c1ccc2c(C(C)C)cc(C(C)C)c(S(=O)(=O)O)c2c1
active: [2] 1.56 µM | [7] 22.4 µM | [13] 8.94 µM | [15] 45.4 µM
not listed: [14] | [17] | [19] | [20]
inactive: all other assays above

CCCCCCCCCCCSCC(=O)O
inactive: [2] | [5] | [8] | [10] | [19] | [18]
active: [1] 100 µM | [3] 5.09 µM | [4] 51.6 µM | [6] 151 µM | [7] 25.1 µM | [9] 98 µM | [11] 100 µM | [12] 100 µM | [13] 80.2 µM | [16] 100 µM

O=C1CCCC(=O)O1
not listed: [15] | [18] | [19] | [20]
inactive: all other assays above

C#CC1(O)CC[C@H]2[C@@H]3CCC4=CCCC[C@@H]4[C@H]3CC[C@@]21C (some centres not stated)
active: [2] 2.58 µM | [3] 33.4 µM | [4] 41.7 µM | [7] 27.4 µM | [9] 16.7 µM | [10] 33.4 µM | [11] 16.8 µM | [12] 9.28 µM | [15] 0.00914 µM
not listed: [14] | [19]
inactive: all other assays above

CCCNC(=O)NS(=O)(=O)c1ccc(Cl)cc1
not listed: [14] | [19] | [20]
inactive: all other assays above

CO[Si](OC)(OC)c1ccccc1
not listed: [14] | [17] | [18] | [20]
inactive: all other assays above

O=C(c1ccccc1)C1CCC1
not listed: [17] | [19] | [20]
inactive: all other assays above

CC(=O)OCCC1CCCCC1
active: [2] 31.8 µM
not listed: [18] | [19] | [20]
inactive: all other assays above

CCCCCCCCCCc1ccccc1
not listed: [14] | [17]
inactive: all other assays above

CCOc1ccc(N)c([N+](=O)[O-])c1
not listed: [15] | [16] | [17] | [18] | [19] | [20]
inactive: all other assays above

N[C@H]1C(O)O[C@H](CO)[C@H](O)[C@@H]1O (some centres not stated)
not listed: [14] | [19]
inactive: all other assays above

COC(=O)c1cc(Cl)ccc1[N+](=O)[O-]
active: [2] 76.1 µM
not listed: [18] | [19] | [20]
inactive: all other assays above

C=CC(C)(CCC=C(C)C)OC(=O)CC(C)C (configuration not stated)
active: [2] 6.26 µM | [7] 118 µM
not listed: [17] | [18] | [19] | [20]
inactive: all other assays above
